# PMC4552634, “A New Set of Chemical Starting Points with Plasmodium falciparum Transmission-Blocking Potential for Antimalarial Drug Discovery” (PLoS ONE, 2015)
# The campaign covered roughly 13,000 compounds. About 3,200 (25%) showed an effect of 50% or more. The list shows a part of the results.
# Test system: P. falciparum stage V gametocytes
# Parameters: BacTiter-Glo ATP luminescence viability of purified stage V gametocytes in 384-well plates, per cent inhibition versus DMSO
# Settings: 48 h, 5 µM; inhibitor
row,SMILES,% Inhibition [%]
1,CCN(Cc1ccccc1)C1CCN(Cc2cc(Br)ccc2O)CC1 [TCMDC-123661],1.171
2,Cc1cc(-c2ccc3c(c2)CCN(CCC2CCC(NC(=O)/C=C/c4cccc(F)c4)CC2)CC3)on1 (stereo not drawn) [TCMDC-139973],-71.57
3,CCOc1ccc(C(C)NC(=O)Cc2ccccc2F)cc1OCC (stereo not drawn) [TCMDC-123564],31.28
4,CC(c1cccc(S(=O)(=O)NCc2cccc(C(F)(F)F)c2)c1)N1CCC(N2CCCCC2)CC1 (stereo not drawn) [TCMDC-133565],5.245
5,Cc1noc(C)c1-c1cccc(CNCc2cccc(-c3cccc(-c4nc5cc(F)ccc5[nH]4)c3)c2)c1.O=C(O)C(F)(F)F [TCMDC-133064],-20.89
6,Fc1ccc(NC(=S)NN=Cc2ccccn2)cc1 [TCMDC-125521],108.6
7,NCCCNc1nc(Nc2ccc(C(F)(F)F)cc2F)c2c(=O)[nH]ccc2n1 [TCMDC-135056],108.1
8,CCN(CC)CCNc1ccnc2c3ccccc3n(C)c12 [TCMDC-131844],2.979
9,Oc1ccc(-c2nc3c(N4CCN(Cc5ccccc5)CC4)cccc3n2C2CCNCC2)cc1 [TCMDC-132125],4.567
10,Nc1nc(N)c2c(ccc3c2ccn3CCCCO)n1 [TCMDC-137959],31.47
11,Cc1cnc(Nc2ccccc2)nc1NCCC(=O)Nc1ccccc1 [TCMDC-134914],19.34
12,Cc1cc(N(C)C)nc(Nc2ccc(NC(=O)c3ccc(Br)o3)cc2)n1 [TCMDC-124972],-1.025
13,COc1cc2nc(NCc3ccc(S(N)(=O)=O)cc3)nc(Nc3ccc(Oc4ccccc4)cc3)c2cc1OC [TCMDC-138256],65.95
14,CC(Cc1ccc(NC(=O)c2ccc(CC(C)NCc3ccc(Cl)cc3)cc2)cc1)NCCc1cccc(Cl)c1 (stereo not drawn) [TCMDC-139810],112.2
15,Nc1ccc(-c2ccc(NC(=O)Nc3ccccc3)cc2)cn1 [TCMDC-133409],8.914
16,COc1ccc2nc(C)cc(Nc3ccc(N4CCN(C)CC4)cc3)c2c1 [TCMDC-125813],1.536
17,COc1ccc(CN(C)CCCOc2ccc(NC(=O)c3cccc4c(=O)c5cccc(F)c5[nH]c34)cc2)cc1OC [TCMDC-131846],60.98
18,O=C(Nc1cccc(-c2ccc(-c3nc4ccc(C(F)(F)F)cc4[nH]3)cc2)c1)c1cccnc1 [TCMDC-136930],51.27
19,FC(F)(F)c1cnc(Sc2nnc(-c3ccncc3)o2)c(Cl)c1 [TCMDC-123767],83.92
20,CCc1cn2c3c(cc(C(=O)N[C@@H](Cc4ccccc4)[C@H](O)CN[C@@H](C)CC)cc13)N(C)S(=O)(=O)CC2 [TCMDC-135801],46.03
21,COc1ccc(-c2ccc(CN(C)C3CCC(NC(=O)c4cc5ccccc5[nH]4)CC3)cc2)cn1 (stereo not drawn) [TCMDC-132893],48.26

row,SMILES,% Inhibition [%]
1,CCCNCCc1ccc(NS(=O)(=O)c2cccc(-c3ccc(Cl)cc3)c2)cc1 [TCMDC-141448],32.49
2,CCC[C@@H]([C@@H](CC1CCCCC1)C(=O)N[C@H](C(=O)Nc1nccs1)[C@@H](C)OCc1ccccc1)N(O)C=O [TCMDC-138051],-19.92
3,CS(=O)(=O)CCNCc1nc(-c2ccc3ncnc(Nc4ccc(OCc5cccc(F)c5)c(Cl)c4)c3c2)cs1 [TCMDC-138499],-12.17
4,Cc1c(Cc2ccccc2)c(=O)oc2c(C)c3c(cc12)CN(CC(C)c1ccccc1)CO3 (stereo not drawn) [TCMDC-125127],34.31
5,CCN(CC)CCN(Cc1ccc(-c2ccc(C(F)(F)F)cc2)cc1)C(=O)Cn1c(CCc2cc(F)cc(F)c2F)nc(=O)c2ccccc21 [TCMDC-140955],88.67
6,NC(=O)c1cccc(C(=O)Nc2cccc(-c3cccc(-c4nc5ccc(F)cc5[nH]4)c3)c2)c1 [TCMDC-132198],-10.48
7,CCn1ccc2c(N3CCCCS3(=O)=O)cc(C(=O)N[C@@H](Cc3ccccc3)[C@H](O)CNC(C)(C)c3cccc(C(F)(F)F)c3)cc21 [TCMDC-135317],87.8
8,Fc1ccc2[nH]c3c(NCCCN4CCOCC4)ncnc3c2c1 [TCMDC-124555],-45.7
9,CCCCCn1c(Sc2ccc(C#N)c([N+](=O)[O-])c2)nnc1-c1cccs1 [TCMDC-135585],31.33
10,COc1cc(C=CC(=O)N2CCN(Cc3cccc(C)c3)CC2)ccc1OCc1c(C)noc1C [TCMDC-125249],23.84
11,CC(C)CCNC(=O)C1Cc2c([nH]c3ccc(Br)cc23)C2(CCN(Cc3ccccc3)CC2)N1 (stereo not drawn) [TCMDC-141178],102.8
12,CC(c1cccc(S(=O)(=O)NCc2ccc(Cl)cc2Cl)c1)N1CCC(N2CCCCC2)CC1 (stereo not drawn) [TCMDC-133564],-22.09
13,CCCN(CC(=O)NCCc1ccccc1)c1ccc(C#N)c2ccccc12 [TCMDC-135545],-10.84
14,Cc1cc(N[C@@H](Cc2ccccc2)C(=O)NCCc2ccccc2)nc(NCC2CCCCC2)n1 [TCMDC-134934],-20.83
15,CN1CCC(C(=O)Nc2ccc(-c3cccc(-c4nc5ccc(C(F)(F)F)cc5[nH]4)c3)cc2)CC1 [TCMDC-132188],-24.87
16,C1=C(c2c[nH]c3ccccc23)CCN(Cc2ccccc2)C1 [TCMDC-123457],-71.35
17,CCCc1cn2c3c(cc(C(=O)N[C@@H](Cc4ccccc4)[C@H](O)CNC4CCOCC4)cc13)N(C)S(=O)(=O)CC2 [TCMDC-135772],9.174
18,Cc1cccc2nc(-c3ccc(-c4cccc(CN5CCN(CCN6CCOCC6)CC5)c4)s3)[nH]c12.O=C(O)C(F)(F)F [TCMDC-133925],7.217
19,Cc1ccc(F)cc1S(=O)(=O)NCC(C)c1ccc(NC(=O)Nc2cccc(F)c2)cc1 (stereo not drawn) [TCMDC-136380],-32.92
20,CCCCCCCN1CC[C@@H](CCCc2ccnc3ccc(OCCCCNC(N)=O)cc23)[C@@H](CC)C1 [TCMDC-139835],110.9
21,CCOc1cc2ncnc(Nc3ccc(OCc4ccccc4Br)c(OC)c3)c2cc1OCC [TCMDC-131938],-6.786
